What follows are compounds tested on HepG2 (assay: GSK_TCMDC: Percent inhibition of human HepG2 cell line. Test compounds present at 10uM.).
Assay type: functional

| SMILES | Inhibition |
| --- | --- |
| Cc1nc(Nc2ccc(C)c(Cl)c2)c2c(C)noc2n1 | 0% |
| O=C(NCC1CCN(CCN2CCc3ccc4c(c3C2)OCO4)CC1)c1ccc(-c2ccc(C(F)(F)F)cc2)cc1 | 66% |
| Cl.N=C(N)Nc1nc(-c2ccc(NC(=N)N3CCC[C@H]3CN3CCCC3)cc2)cs1 | 6% |
| CCCCCc1cnc2nc(N)nc(N)c2c1C.Cl | 64% |
| CC1CCC(NC(=O)c2nn(-c3ccc(Cl)cc3)c(=O)c3ccccc23)CC1 (centres undefined) | 3% |
| O=C(Nc1cccc(-c2ccc(-c3nc4cc(F)ccc4[nH]3)cc2)c1)Nc1ccc(F)c(F)c1F | 53% |
| COc1ccc(C(=C(C)CC(C)C(=O)O)c2ccccc2)cc1 (centres undefined) | 6% |
| CC(=O)N(C)c1cccc(C(=O)Nc2cccc(-c3cccc(-c4nc5cc(C(F)(F)F)ccc5[nH]4)c3)c2)c1 | 49% |
| Fc1ccc(CNc2nc(-c3ccc(F)c(C(F)(F)F)c3)n(-c3cccc(C(F)(F)F)c3)n2)cc1 | 0% |
| Cc1cc2nc(-c3ccc(/C=C/C(=O)NCc4ccc(Cl)c(Cl)c4)cc3)[nH]c2cc1C | 32% |
| CO/C(=C/C=C/c1cc2cc(Cl)c(Cl)cc2[nH]1)C(=O)NC1CC(C)(C)N(C)C(C)(C)C1 | 58% |
| O=C(O)C(F)(F)F.OCCN1CCN(Cc2ccc(-c3cccc(-c4nc5ccccc5[nH]4)c3)cc2)CC1 | 32% |
| COc1ccc(-c2cc(C(=O)N[C@@H](CC3CCCCC3)C(=O)NC3CCCc4ccccc43)ccc2O)cc1 (some centres undefined) | 7% |
| CC(=O)c1nccc(C)c1N | 10% |
